PubChem BioAssay
Activity calls are given as the source filed them.

How the values were obtained:
[1] = small molecules captured by biotinylated probe aFSTL3 – biochemical, small-molecule microarray, fluorescence 635/667, stem cell growth factor project, primary screen (AID 1064); settings: higher = more signal;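 note: measures binding of the biotinylated anti-FSTL3 antibody to printed compounds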
[2] = binders from COS7 lysate, DM2A8 probe, primary screen, torsin A project, cell lysate, small-molecule microarray, fluorescence 635/667 (AID 1065); settings: higher = more signal, COS7 lysate expressing mutant human TOR1A
[3] = small molecules captured by biotinylated probe aFGF2 – biochemical, small-molecule microarray, fluorescence 635/667, stem cell growth factor project, primary screen (AID 1067); settings: higher = more signal;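 note: measures binding of biotinylated aFGF2 protein to printed compounds on slides; z-score merges feature fluorescence and signal-to-noise across triplicate slides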
[4] = small molecules captured by biotinylated probe aFGF10 – biochemical, small-molecule microarray, fluorescence 635/667, stem cell growth factor project, primary screen (AID 1071); settings: higher = more signal;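 note: score merges 667 nm spot intensity and signal to noise from triplicate slides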
[5] = target: Neurogenic locus notch homolog protein 2 (Homo sapiens) (UniProt Q04721); assay: small molecules binding Notch2 protein – biochemical, small-molecule microarray, 635 nm fluorescence, stem cell growth factors, primary screen (AID 1073); settings: higher = more signal
[6] = target: Pro-neuregulin-1, membrane-bound isoform (Homo sapiens) (UniProt Q02297); assay: small molecules binding neuregulin-1 protein – biochemical, small-molecule microarray, fluorescence 635/667, psychiatric disease protein project, primary screen (AID 1075); settings: NRG1 binding, 635 nm fluorescence, higher = more signal;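 note: score combines 667 nm spot fluorescence with signal to noise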
[7] = system: Neuregulin-1 EGF-like domain; assay: small molecules binding NRG1 EGF domain – biochemical, small-molecule microarray, 635 nm fluorescence, primary screen (AID 1081); settings: higher = more signal;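 note: binding of the protein to compounds printed on small-molecule microarray slides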
[8] = FRG1 expression reporter modulators in myotubes – cell-based, C2C12 myotubes, firefly/Renilla luciferase, luminescence, FRG1 inhibition for FSHD, primary screen (AID 1084); settings: FRG1 promoter luciferase, higher = more signal, called active from +8 up or from −8 down
[9] = small molecules captured by biotinylated probe aFST – biochemical, small-molecule microarray, fluorescence 635/667, stem cell growth factor project, primary screen (AID 1086); settings: higher = more signal;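 note: score merges 667 nm fluorescence with signal-to-noise of each printed compound spot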
[10] = binders of probe aHhip on microarray, primary screen, stem cell growth factor project, biochemical, small-molecule microarray, fluorescence 635/667 (AID 1087); settings: higher = more signal;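 note: score merges spot fluorescence at 667nm with spot signal to noise ratio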

Chain of Pro-neuregulin-1, membrane-bound isoform (Homo sapiens) (Q02297 whole entry, looked up, the tested form may be a part, canonical isoform): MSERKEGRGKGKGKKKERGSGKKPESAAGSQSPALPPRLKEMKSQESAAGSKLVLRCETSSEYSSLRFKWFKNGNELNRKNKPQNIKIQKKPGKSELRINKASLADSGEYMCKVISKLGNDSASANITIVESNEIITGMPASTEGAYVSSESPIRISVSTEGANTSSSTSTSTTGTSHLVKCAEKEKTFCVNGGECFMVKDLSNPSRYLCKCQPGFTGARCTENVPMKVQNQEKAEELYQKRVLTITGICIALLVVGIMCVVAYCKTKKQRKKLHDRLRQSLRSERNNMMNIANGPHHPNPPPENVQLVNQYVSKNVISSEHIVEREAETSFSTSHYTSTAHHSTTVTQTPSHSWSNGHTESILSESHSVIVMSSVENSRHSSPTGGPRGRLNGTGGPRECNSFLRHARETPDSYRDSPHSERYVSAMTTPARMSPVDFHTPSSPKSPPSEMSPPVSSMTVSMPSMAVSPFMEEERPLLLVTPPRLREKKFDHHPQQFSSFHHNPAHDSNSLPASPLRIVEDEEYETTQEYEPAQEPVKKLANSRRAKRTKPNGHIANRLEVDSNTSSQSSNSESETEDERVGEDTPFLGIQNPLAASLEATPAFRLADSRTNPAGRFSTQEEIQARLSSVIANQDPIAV
Chain of Neurogenic locus notch homolog protein 2 (Homo sapiens) (Q04721 whole entry, looked up, canonical isoform): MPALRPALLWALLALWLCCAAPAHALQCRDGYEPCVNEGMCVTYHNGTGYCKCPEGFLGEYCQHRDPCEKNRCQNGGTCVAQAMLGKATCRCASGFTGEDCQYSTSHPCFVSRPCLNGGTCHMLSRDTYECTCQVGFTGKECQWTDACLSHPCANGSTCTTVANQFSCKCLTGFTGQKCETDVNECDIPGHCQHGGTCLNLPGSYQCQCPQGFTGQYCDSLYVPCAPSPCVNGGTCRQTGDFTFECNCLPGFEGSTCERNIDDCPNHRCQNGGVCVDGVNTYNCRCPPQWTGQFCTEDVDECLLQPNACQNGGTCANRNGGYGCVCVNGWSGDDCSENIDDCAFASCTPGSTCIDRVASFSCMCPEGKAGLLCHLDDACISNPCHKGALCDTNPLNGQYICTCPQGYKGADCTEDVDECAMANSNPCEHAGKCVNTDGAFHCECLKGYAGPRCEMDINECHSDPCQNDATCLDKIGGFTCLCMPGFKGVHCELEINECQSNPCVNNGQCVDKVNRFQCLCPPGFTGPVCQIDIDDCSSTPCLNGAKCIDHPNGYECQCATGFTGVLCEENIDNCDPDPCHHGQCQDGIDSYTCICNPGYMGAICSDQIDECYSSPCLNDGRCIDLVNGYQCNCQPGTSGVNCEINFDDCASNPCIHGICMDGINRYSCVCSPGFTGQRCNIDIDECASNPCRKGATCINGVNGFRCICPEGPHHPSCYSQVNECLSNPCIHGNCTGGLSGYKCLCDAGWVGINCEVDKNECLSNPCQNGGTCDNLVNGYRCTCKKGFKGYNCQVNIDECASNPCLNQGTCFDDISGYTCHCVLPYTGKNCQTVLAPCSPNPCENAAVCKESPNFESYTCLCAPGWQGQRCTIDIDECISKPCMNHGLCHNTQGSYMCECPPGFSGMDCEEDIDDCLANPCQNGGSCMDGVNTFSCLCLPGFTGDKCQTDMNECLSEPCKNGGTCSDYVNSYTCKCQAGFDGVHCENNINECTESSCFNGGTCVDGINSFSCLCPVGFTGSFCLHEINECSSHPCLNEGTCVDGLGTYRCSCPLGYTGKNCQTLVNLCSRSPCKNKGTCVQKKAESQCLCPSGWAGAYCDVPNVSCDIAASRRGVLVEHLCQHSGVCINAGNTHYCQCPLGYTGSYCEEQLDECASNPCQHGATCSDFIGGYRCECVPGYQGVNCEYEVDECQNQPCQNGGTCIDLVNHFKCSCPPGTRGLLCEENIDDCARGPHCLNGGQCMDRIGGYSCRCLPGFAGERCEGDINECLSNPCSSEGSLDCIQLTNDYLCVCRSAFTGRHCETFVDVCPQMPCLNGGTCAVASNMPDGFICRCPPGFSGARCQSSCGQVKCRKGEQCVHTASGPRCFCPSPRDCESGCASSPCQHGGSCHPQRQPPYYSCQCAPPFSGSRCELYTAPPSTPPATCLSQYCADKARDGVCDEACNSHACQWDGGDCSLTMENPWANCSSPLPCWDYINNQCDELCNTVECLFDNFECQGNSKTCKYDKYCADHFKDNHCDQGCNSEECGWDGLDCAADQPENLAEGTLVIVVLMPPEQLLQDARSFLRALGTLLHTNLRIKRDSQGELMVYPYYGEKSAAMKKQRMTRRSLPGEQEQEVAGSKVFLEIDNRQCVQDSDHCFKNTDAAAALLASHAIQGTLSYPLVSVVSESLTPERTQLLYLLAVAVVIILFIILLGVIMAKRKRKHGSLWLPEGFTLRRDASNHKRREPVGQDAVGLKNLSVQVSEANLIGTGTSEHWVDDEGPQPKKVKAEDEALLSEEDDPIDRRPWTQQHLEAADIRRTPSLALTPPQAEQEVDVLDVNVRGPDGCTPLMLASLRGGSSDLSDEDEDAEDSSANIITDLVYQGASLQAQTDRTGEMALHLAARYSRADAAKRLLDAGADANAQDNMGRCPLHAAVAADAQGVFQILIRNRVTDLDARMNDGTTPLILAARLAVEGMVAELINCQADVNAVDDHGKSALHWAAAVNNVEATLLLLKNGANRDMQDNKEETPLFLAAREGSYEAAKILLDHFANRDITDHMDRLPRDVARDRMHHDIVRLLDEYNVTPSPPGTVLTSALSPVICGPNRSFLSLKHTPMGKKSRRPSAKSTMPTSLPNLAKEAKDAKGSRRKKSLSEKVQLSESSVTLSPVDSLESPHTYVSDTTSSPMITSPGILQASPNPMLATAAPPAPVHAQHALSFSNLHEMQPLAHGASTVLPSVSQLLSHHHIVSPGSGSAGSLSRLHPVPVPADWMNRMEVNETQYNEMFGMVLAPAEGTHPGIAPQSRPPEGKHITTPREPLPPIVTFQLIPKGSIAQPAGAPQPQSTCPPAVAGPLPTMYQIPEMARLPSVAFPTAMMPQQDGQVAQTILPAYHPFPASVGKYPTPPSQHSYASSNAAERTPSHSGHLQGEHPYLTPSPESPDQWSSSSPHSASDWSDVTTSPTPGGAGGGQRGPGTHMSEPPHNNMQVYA

| SMILES | composite z-score [1] | composite z-score [2] | composite z-score [3] | composite z-score [4] | composite z-score [5] | composite z-score [6] | composite z-score [7] | z-score [8] | composite z-score [9] | composite z-score [10] |
| --- | --- | --- | --- | --- | --- | --- | --- | --- | --- | --- |
| CN1C(=O)C2C=CC(C(O)C(c3ccccc3)c3ccccc3)N(NC(=O)OC(C)(C)C)C2C1=O (stereo not given) | 1.16 | 0.868 | 0.448 | 1.09 | 1.73 | 1.99 | 1.22 | 0.745 (inactive) | 1.79 | -0.116 |
| COC(=O)CC=C[C@@H](C)[C@H](OC)c1ccccc1Br | -0.297 | 1.46 | -0.0514 | 0.178 | 0.119 | -0.171 | -0.26 | 1.08 (inactive) | -0.155 | 0.275 |
| COCCOC(=O)N1C(=O)[C@@]2(c3cc(C#CC4(O)CCCCCC4)ccc31)[C@H](C(=O)N1CCN(c3ncccn3)CC1)[C@H]1C(=O)O[C@H](c3ccccc3)[C@H](c3ccccc3)N1[C@@H]2c1ccc(OCCO)cc1 | -0.266 | 0.318 | 0.192 | 0.727 | 1.24 | 0.939 | 1.33 | 0.401 (inactive) | 0.517 | 0.107 |
| COC(=O)[C@H](C)NC(=O)CCC1CC(OC(=O)NCCc2ccc(F)cc2)CC2(CCCC(COC(=O)NCCc3ccc(Cl)cc3)O2)O1 (stereo not given in full) | -0.655 | 1.39 | -0.0579 | 0.812 | 1.15 | 0.691 | 0.595 | 1.11 (inactive) | 0.393 | -0.0672 |
| CC[C@@H](c1ccccc1)n1c(=O)n2n(c1=O)[C@H]1[C@H](O)[C@@H]3O[C@@H]3C(=NOCC=C(C)CCC=C(C)C)[C@H]1CC2 | -0.415 | 0.138 | -0.102 | 0.471 | 0.8 | 0.8 | 0.89 | -0.0545 (inactive) | 0.572 | -0.169 |
| O=C1[C@H]2[C@H]3[C@H](O)[C@H](O)CC(=NOCc4ccccc4)[C@H]3CC[C@H]2C(=O)N1c1ccc(F)cc1F | -0.426 | -0.0076 | -0.0561 | 0.0471 | -0.0497 | 0.757 | 0.106 | 0.131 (inactive) | -0.314 | -0.214 |
| CO[C@H]([C@@H](C)[C@H](OC)c1ccccc1)[C@H](C)[C@@H](OC)[C@H](C)C(C)=O | -0.426 | -0.292 | -0.0785 | -0.154 | -0.448 | -0.383 | -0.944 | 0.425 (inactive) | 0.0432 | 2.49 |
| Cc1cc2c(c(=O)o1)[C@H](O)[C@H]1O[C@H]1C2=O | 0.0331 | 0.357 | -0.175 | 0.118 | 0.749 | -0.262 | 0.12 | -0.924 (inactive) | -0.0853 | -0.0994 |
| COC(=O)[C@@]1(Cc2ccc(F)cc2)[C@H]2c3cc(C(=O)N(C)C)n(Cc4ccc(OC)c(OC)c4)c3C[C@H]2CN1C(=O)c1ccccc1 | 0.257 | -0.0565 | 0.184 | 0.551 | 1.56 | 0.641 | 1.44 | 0.619 (inactive) | 0.169 | 0.402 |
| CCN1C(=O)[C@H]2[C@H]3[C@H](O)[C@H](O)CC(=NOCc4ccccc4)[C@@H]3CC[C@H]2C1=O | -0.239 | 0.441 | -0.197 | 0.31 | 0.931 | -0.195 | 0.567 | -0.641 (inactive) | 0.0882 | -0.3 |
| CCOC(=O)CCN1C(=O)[C@H]2[C@H]3[C@H](O)[C@H](O)CC(=NNC(=O)OCc4ccc(OC)cc4)[C@@H]3CC[C@H]2C1=O | -0.468 | 0.336 | -0.15 | 0.0569 | 0.0846 | 0.863 | 0.574 | 0.455 (inactive) | 0.15 | 0.251 |
| O=C1C[C@@H](O)[C@@H](O)[C@@H]2[C@@H]3C(=O)N(Cc4ccc5c(c4)OCO5)C(=O)[C@@H]3CC[C@@H]12 | -0.612 | 0.196 | -0.149 | 0.833 | 0.651 | -0.13 | 0.568 | 0.324 (inactive) | 0.278 | 0.065 |
| CC(C)[Si]1(C(C)C)O[C@@H](c2ccccc2)c2cc(C3CC3)nc(-c3ccccc3)c21 | -0.324 | -0.598 | -0.0494 | -0.0526 | 0.0397 | -0.234 | -0.717 | 0.178 (inactive) | -0.0973 | 0.0274 |
| CO[C@@H]1COC(=O)[C@@H]2CCCN2C(=O)[C@@H](C)COC(=O)[C@H](COCc2ccccc2)NC(=O)CC=C[C@H]1C | -0.451 | 0.32 | -0.112 | 0.451 | 0.433 | 0.101 | 0.253 | -0.0485 (inactive) | 0.79 | -0.0645 |
| CCOC(=O)NN=C1C[C@@H](O)[C@@H](O)[C@@H]2[C@@H]3C(=O)N(CC)C(=O)[C@@H]3CC[C@@H]12 | -0.415 | 0.377 | -0.0355 | 0.72 | 0.797 | -0.008 | 0.672 | 0.323 (inactive) | 0.713 | -0.201 |
| C#CCCCON=C1C[C@@H](O)[C@@H](O)[C@@H]2[C@@H]3C(=O)N([C@@H](C)c4ccccc4)C(=O)[C@@H]3CC[C@H]12 | -0.196 | -0.0639 | -0.127 | 0.342 | 0.76 | 0.233 | 0.755 | 0.548 (inactive) | 0.342 | -0.0994 |
| O=C1O[C@@H](c2ccccc2)[C@@H](c2ccccc2)N2[C@@H](c3ccc(O)cc3)[C@]3(C(=O)Nc4ccccc43)[C@@H](C(=O)O)[C@H]12 | -0.149 | 0.227 | -0.0969 | 0.46 | 0.0863 | 1.67 | 1.08 | -1.09 (inactive) | 0.231 | -0.0212 |
